Results from ChEMBL document CHEMBL1961873, “Compounds: GSK PKIS; Assays: Nanosyn kinase panel” (2012).

Key:
[1] = biological target: Tyrosine-protein kinase Fyn (Homo sapiens) (UniProt P06241); conditions: at 1 µM
[2] = biological target: Tyrosine-protein kinase HCK (Homo sapiens) (UniProt P08631); conditions: at 0.1 µM
[3] = biological target: Tyrosine-protein kinase HCK (Homo sapiens) (UniProt P08631); conditions: at 1 µM
[4] = biological target: Insulin-like growth factor 1 receptor (Homo sapiens) (UniProt P08069); conditions: at 0.1 µM
[5] = biological target: Insulin-like growth factor 1 receptor (Homo sapiens) (UniProt P08069); conditions: at 1 µM
[6] = biological target: Insulin receptor (Homo sapiens) (UniProt P06213); conditions: at 0.1 µM
[7] = biological target: Insulin receptor (Homo sapiens) (UniProt P06213); conditions: at 1 µM
[8] = biological target: Insulin receptor-related protein (Homo sapiens) (UniProt P14616); conditions: at 0.1 µM
[9] = biological target: Insulin receptor-related protein (Homo sapiens) (UniProt P14616); conditions: at 1 µM
[10] = biological target: T1, Tyrosine-protein kinase ITK/TSK (Homo sapiens) (UniProt Q08881); conditions: at 0.1 µM
T1 sequence (whole entry): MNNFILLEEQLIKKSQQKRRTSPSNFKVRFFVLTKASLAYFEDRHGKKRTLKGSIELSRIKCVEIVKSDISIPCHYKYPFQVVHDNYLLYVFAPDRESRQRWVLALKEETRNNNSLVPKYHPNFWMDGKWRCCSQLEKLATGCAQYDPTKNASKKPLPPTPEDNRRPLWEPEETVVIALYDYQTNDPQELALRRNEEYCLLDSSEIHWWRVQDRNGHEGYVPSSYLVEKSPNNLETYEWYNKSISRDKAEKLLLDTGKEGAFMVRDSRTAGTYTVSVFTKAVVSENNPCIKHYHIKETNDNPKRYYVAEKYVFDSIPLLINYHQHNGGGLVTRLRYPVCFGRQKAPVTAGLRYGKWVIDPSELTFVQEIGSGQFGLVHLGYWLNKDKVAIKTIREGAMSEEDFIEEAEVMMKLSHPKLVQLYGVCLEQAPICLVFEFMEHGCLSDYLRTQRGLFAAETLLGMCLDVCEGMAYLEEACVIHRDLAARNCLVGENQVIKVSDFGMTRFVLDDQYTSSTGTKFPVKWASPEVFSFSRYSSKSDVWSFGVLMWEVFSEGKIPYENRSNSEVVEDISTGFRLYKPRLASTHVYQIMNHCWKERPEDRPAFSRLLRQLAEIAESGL

[11] = biological target: T1, Tyrosine-protein kinase ITK/TSK (Homo sapiens); conditions: at 1 µM
[12] = biological target: Tyrosine-protein kinase JAK1 (Homo sapiens) (UniProt P23458); conditions: at 0.1 µM
[13] = biological target: Tyrosine-protein kinase JAK1 (Homo sapiens) (UniProt P23458); conditions: at 1 µM
[14] = biological target: Tyrosine-protein kinase JAK2 (Homo sapiens) (UniProt O60674); conditions: at 0.1 µM
[15] = biological target: Tyrosine-protein kinase JAK2 (Homo sapiens) (UniProt O60674); conditions: at 1 µM
[16] = biological target: T2, Tyrosine-protein kinase JAK3 (Homo sapiens) (UniProt P52333); conditions: at 0.1 µM
T2 sequence (whole entry): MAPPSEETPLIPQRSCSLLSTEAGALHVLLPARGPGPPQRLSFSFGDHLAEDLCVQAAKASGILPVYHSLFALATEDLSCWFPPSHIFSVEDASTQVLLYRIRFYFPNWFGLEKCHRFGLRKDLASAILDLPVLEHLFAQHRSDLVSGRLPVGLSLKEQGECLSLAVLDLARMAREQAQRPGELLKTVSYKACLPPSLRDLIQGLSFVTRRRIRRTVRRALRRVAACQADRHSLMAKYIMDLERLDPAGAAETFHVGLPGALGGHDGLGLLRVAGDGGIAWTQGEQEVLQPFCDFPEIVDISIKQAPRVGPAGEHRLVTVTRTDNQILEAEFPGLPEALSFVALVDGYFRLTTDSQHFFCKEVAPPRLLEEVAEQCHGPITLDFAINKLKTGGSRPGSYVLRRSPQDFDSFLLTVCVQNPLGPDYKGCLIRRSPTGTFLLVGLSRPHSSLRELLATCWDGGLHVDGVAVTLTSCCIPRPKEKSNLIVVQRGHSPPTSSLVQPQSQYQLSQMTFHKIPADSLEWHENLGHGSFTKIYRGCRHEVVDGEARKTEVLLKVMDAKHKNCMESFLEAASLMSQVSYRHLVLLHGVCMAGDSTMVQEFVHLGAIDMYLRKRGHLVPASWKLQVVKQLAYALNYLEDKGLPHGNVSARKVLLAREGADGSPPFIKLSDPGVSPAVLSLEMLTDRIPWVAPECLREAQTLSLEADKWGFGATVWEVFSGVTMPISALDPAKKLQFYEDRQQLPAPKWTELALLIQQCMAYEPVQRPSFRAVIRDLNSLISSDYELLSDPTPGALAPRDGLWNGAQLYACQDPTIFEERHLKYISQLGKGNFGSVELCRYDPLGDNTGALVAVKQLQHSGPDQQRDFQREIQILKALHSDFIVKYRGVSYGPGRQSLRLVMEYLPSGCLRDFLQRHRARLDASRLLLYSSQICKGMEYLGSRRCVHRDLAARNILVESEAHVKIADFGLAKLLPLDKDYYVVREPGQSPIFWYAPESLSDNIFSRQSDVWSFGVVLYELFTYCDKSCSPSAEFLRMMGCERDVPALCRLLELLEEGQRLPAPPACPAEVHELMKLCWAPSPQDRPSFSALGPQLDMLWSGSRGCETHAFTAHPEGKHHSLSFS

[17] = biological target: T2, Tyrosine-protein kinase JAK3 (Homo sapiens); conditions: at 1 µM
[18] = biological target: Vascular endothelial growth factor receptor 2 (Homo sapiens) (UniProt P35968); conditions: at 0.1 µM
[19] = biological target: Vascular endothelial growth factor receptor 2 (Homo sapiens) (UniProt P35968); conditions: at 1 µM
[20] = biological target: Mast/stem cell growth factor receptor Kit (Homo sapiens) (UniProt P10721); conditions: at 0.1 µM;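 also: values are mean inhibition of KIT, from the GSK PKIS dataset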

Chain of Insulin receptor-related protein (Homo sapiens) (P14616 27-742 limits assumed): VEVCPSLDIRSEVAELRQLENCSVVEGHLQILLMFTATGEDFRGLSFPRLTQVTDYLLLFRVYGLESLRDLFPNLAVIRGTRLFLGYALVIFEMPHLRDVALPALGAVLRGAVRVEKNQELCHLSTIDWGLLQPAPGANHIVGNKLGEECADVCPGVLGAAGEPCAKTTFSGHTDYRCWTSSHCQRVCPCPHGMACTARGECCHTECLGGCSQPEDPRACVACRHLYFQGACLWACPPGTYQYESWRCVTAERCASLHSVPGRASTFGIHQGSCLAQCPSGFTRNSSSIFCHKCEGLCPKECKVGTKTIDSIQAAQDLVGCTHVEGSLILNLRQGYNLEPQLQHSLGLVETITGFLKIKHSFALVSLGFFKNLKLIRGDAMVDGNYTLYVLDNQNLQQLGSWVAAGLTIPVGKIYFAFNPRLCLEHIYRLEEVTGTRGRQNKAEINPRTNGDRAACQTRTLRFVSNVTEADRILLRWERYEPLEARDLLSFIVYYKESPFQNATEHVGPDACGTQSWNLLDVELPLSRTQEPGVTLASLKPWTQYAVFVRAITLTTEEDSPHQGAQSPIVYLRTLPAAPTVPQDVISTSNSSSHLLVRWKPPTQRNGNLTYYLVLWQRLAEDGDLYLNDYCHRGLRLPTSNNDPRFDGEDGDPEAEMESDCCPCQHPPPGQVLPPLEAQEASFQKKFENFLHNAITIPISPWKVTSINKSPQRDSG
Chain of Insulin receptor-related protein (Homo sapiens) (P14616 747-1297 limits assumed): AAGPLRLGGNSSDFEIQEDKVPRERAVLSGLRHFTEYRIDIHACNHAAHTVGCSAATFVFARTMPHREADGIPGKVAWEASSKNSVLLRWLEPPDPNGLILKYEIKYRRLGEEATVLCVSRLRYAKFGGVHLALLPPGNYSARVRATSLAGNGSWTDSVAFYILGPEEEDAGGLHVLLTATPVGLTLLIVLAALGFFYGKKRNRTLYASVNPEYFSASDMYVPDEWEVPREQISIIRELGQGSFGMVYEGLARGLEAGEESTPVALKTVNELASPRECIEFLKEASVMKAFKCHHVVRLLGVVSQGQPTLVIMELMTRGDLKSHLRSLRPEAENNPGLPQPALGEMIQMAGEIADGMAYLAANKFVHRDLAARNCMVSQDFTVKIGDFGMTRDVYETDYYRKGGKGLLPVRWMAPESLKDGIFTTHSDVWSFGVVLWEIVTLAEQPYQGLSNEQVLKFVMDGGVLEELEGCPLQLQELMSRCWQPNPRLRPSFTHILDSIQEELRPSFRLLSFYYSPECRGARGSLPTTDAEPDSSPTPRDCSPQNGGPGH
Chain of Vascular endothelial growth factor receptor 2 (Homo sapiens) (P35968 whole entry): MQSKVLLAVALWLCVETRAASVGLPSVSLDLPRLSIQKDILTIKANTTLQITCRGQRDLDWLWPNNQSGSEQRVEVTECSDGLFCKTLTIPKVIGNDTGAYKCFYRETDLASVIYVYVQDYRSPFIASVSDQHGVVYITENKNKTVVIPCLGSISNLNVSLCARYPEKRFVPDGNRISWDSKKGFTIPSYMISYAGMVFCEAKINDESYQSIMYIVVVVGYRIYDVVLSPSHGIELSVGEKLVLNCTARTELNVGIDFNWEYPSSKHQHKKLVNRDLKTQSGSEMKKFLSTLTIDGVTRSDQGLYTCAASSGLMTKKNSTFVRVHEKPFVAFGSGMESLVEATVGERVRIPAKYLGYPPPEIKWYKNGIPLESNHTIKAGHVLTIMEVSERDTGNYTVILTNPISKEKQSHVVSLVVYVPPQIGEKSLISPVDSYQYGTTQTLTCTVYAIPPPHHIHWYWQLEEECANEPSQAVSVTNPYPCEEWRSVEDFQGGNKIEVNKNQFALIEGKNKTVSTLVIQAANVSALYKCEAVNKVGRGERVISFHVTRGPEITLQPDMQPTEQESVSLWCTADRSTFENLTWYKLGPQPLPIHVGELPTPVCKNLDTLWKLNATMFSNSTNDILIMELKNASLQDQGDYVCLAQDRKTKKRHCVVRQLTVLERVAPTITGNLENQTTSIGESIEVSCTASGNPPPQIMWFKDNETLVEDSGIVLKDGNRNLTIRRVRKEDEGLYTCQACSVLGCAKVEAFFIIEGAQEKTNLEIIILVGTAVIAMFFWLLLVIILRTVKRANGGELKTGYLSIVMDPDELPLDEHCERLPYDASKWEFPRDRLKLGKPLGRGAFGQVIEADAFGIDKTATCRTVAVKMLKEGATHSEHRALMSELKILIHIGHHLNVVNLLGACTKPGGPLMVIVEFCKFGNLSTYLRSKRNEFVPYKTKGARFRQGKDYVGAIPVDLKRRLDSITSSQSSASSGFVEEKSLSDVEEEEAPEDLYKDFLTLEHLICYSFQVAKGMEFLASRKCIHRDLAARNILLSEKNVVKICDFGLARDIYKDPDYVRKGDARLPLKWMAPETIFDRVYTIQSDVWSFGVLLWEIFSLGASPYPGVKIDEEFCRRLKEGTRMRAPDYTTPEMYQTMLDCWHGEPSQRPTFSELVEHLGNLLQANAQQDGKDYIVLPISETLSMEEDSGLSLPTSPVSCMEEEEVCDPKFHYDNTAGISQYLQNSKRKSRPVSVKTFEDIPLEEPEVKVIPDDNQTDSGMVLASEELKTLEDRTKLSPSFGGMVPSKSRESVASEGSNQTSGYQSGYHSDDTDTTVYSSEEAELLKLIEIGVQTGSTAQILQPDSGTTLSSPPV
Chain of Insulin receptor (Homo sapiens) (P06213 28-758 limits assumed): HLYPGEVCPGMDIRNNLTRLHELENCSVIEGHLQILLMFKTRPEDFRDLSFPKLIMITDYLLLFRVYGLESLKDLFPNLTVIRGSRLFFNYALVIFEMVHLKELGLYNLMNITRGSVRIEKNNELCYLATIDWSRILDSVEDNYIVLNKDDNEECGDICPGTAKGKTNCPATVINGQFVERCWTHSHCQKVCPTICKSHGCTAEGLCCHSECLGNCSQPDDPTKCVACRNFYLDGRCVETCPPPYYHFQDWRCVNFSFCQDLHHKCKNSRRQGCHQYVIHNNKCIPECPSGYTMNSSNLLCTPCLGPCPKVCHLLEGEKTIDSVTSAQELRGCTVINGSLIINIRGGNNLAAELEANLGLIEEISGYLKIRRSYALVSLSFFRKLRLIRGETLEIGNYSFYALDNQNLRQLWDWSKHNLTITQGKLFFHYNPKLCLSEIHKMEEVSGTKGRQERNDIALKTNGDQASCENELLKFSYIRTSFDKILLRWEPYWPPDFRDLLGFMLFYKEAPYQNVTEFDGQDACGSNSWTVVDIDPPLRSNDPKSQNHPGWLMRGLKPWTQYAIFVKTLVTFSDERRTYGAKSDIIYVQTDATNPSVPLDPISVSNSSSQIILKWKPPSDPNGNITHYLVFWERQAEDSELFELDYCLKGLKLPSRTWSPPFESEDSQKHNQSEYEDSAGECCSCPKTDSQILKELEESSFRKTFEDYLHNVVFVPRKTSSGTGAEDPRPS
Chain of Insulin receptor (Homo sapiens) (P06213 763-1382 limits assumed): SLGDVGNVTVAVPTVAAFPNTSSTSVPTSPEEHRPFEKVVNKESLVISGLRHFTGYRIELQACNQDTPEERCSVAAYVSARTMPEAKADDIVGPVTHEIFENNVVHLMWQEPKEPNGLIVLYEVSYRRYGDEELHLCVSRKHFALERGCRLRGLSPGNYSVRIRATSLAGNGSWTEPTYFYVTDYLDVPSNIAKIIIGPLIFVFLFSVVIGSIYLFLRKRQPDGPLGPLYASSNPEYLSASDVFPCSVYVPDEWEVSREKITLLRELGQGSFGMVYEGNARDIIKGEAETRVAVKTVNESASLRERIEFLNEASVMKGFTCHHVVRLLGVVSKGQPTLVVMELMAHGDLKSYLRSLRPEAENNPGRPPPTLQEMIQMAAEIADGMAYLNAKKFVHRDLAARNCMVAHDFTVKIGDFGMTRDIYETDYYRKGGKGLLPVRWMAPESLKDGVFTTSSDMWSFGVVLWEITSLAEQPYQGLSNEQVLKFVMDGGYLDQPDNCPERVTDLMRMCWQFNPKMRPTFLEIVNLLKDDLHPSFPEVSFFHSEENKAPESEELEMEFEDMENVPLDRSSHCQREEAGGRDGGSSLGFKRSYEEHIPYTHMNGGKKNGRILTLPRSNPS
Chain of Tyrosine-protein kinase HCK (Homo sapiens) (P08631 2-526 limits assumed): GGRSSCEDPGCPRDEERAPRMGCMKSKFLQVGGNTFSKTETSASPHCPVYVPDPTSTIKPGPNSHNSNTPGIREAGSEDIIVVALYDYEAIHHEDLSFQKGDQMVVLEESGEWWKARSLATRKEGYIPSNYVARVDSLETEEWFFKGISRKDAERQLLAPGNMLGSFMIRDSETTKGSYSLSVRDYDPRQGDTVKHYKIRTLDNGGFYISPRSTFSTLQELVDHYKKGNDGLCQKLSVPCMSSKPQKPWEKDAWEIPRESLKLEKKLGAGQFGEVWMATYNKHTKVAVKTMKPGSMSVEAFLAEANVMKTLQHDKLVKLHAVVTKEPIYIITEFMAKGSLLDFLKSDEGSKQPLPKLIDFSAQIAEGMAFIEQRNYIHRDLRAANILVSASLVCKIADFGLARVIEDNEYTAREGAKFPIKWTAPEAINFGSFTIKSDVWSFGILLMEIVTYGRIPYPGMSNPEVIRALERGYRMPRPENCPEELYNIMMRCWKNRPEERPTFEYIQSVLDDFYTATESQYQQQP
Chain of Tyrosine-protein kinase Fyn (Homo sapiens) (P06241 2-537 limits assumed): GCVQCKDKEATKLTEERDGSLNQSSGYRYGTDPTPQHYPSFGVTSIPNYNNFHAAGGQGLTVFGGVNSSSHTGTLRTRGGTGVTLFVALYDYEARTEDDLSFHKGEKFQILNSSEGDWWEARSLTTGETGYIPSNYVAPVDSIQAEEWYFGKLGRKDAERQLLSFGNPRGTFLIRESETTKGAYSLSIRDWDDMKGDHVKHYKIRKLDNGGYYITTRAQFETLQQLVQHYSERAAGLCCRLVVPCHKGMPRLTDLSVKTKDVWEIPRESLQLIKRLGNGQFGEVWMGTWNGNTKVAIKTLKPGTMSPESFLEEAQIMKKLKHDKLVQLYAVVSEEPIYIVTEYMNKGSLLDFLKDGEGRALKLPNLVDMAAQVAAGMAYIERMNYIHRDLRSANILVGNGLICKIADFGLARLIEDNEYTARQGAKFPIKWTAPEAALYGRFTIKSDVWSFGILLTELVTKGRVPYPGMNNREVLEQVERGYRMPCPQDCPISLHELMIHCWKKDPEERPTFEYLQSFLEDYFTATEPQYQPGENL

Compound | inhibition [1] | inhibition [2] | inhibition [3] | inhibition [4] | inhibition [5] | inhibition [6] | inhibition [7] | inhibition [8] | inhibition [9] | inhibition [10] | inhibition [11] | inhibition [12] | inhibition [13] | inhibition [14] | inhibition [15] | inhibition [16] | inhibition [17] | inhibition [18] | inhibition [19] | inhibition [20]
[O-][S+]1CCN(Cc2ccc(-c3ccc4ncnc(Nc5ccc(OCc6cccc(F)c6)c(Cl)c5)c4c3)o2)CC1 | 6% | 6.09% | 9.6% | 3.08% | 5.73% | 5.28% | 4.61% | 2.99% | 3.54% | 1.07% | 2.41% | 6.24% | 9.08% | 1.51% | 1.04% | -1.66% | -0.12% | 5.24% | 7.82% | 4.47%
NS(=O)(=O)c1ccc(Nc2ncc(-c3ccccc3)o2)cc1 | 5.41% | 4.43% | 10.7% | 3.39% | 3.81% | 2.2% | 4.14% | 3.04% | 1.16% | 1.19% | 2.34% | 3.09% | 5.63% | 0.87% | 3.74% | -0.66% | 3.55% | 6.16% | 23.6% | 38.7%
CCn1c(-c2nonc2N)nc2ccccc21 | 0.78% | 5.97% | 8.93% | 4.98% | 6.36% | 2.87% | 1.78% | 3.31% | 2.08% | 1.11% | 0.89% | 5.98% | -0.06% | 1.96% | 1.39% | -0.66% | 1.16% | 3.69% | 4.29% | 3.84%
CCN(CC)S(=O)(=O)c1ccc(OC)c(Nc2ncc(-c3ccccc3)o2)c1 | 45.2% | 7.41% | 28.1% | 7.86% | 7.98% | 2.78% | 2.35% | 0.57% | 0.72% | 0.31% | 2.62% | 1.87% | 0.33% | 0.36% | 1.73% | -0.47% | 2.16% | 31.3% | 68% | 33.5%
COc1cc(N2CCN(C(C)C)CC2)ccc1Nc1nc(Nc2ccc(F)cc2C(N)=O)c2cc[nH]c2n1 | 9.69% | 3.05% | 7.94% | 101% | 101% | 103% | 102% | 76.1% | 96.7% | 2.65% | 5.47% | 3.68% | 2.03% | 2.05% | 2.59% | 0.12% | 11.6% | 4.96% | 15.3% | -0.57%
O=C(O[C@H]1CN[C@H](C#Cc2cc3ncnc(Nc4ccc(Cc5ccccc5)cc4)c3s2)C1)N1CCOCC1 | 5.81% | 1.46% | 6.92% | -3.02% | -1.17% | -0.74% | -2.74% | 0.8% | 1.05% | -0.73% | 0.7% | 0.98% | 1.8% | -0.09% | -0.66% | -2.28% | -1.16% | -0.84% | 5.75% | 2.78%
NS(=O)(=O)c1ccc(N/N=C2\C(=O)Nc3ccc4ncccc4c32)cc1 | 30.1% | 13.6% | 73.5% | 1.63% | 13.7% | 5.75% | 27.8% | -0.5% | 1.85% | 2.75% | 18.5% | 2.63% | 17.3% | 1.52% | 22.4% | 14.2% | 67.7% | 61.6% | 88.6% | 63.8%
Fc1ccc(-c2nn3ncccc3c2-c2ccnc(Nc3ccc4c(c3)OCCO4)n2)cc1 | 88% | 26.3% | 71.5% | 8.14% | 3.49% | 7.04% | 18.3% | 2.61% | 1.61% | 1.51% | 0.31% | 3.02% | 2.04% | 0.34% | 1.88% | -0.15% | -1.41% | 30.6% | 75.5% | 60.7%
CNC(=O)c1cccc(C#Cc2cncnc2Nc2ccc(OCc3cccc(F)c3)c(Cl)c2)c1 | 5.06% | 2.16% | 2.54% | -0.34% | -0.55% | -2.02% | -0.61% | 0.75% | 0.96% | -0.18% | -0.18% | -1.06% | 7.9% | 0.28% | 1.34% | -1.04% | 1.79% | 1.34% | 3.79% | 2.56%
COc1ccc(-c2cc3c(N)ncnc3o2)cc1 | 3.42% | -0.32% | 7.05% | -3.63% | -0.91% | -0.41% | 2.44% | -2.87% | -2.2% | -0.48% | 0.68% | -0.12% | 7.71% | -0.86% | 3.1% | -0.88% | 0.39% | 0.19% | 2.97% | -0.07%
CNC(=O)c1cncc(/C=C/c2ccccc2Cl)c1 | 6.88% | 1.18% | 11.3% | 6.84% | 5.76% | -1.75% | -1.65% | -0.5% | -1.16% | 1.6% | 2.43% | 1.61% | 10.6% | 0.26% | 1.2% | 1.51% | 2.32% | 0.94% | 8.36% | 0.25%
Nc1ncc(-c2cccc(S(N)(=O)=O)c2)c2scc(-c3ccc(F)c(Cl)c3)c12 | 32.6% | 28.2% | 76.1% | 0.87% | 1.23% | -0.93% | 1.76% | 2.94% | 4.45% | 0.53% | 3.69% | 2.73% | 6.91% | 0.29% | 1.31% | -2.63% | -0.64% | 6.89% | 34.2% | 38%
